Test results published in PubChem BioAssay (Tox21).
Values joined by “and” are separate entries in the source; they are usually repeats but may differ in a detail not shown here. Equal values may be shown once. Results filed as inconclusive are left out. A call without a number means that no potency is given here. Where a structure was tested more than once in an assay, its records may differ in their call. Active and inactive are the calls of the source. The call rests on the fitted dose curve; in most records, active means well fitted cell-killing curve with a large enough effect in the repeat runs; inconclusive means weak or mixed curves; inactive means flat fitted curve, though single readings scatter.

Test: qHTS RealTime-Glo MT Cell Viability Assay in HepG2 cells - 24 hour (AID 1224867); further: nearly all actives have a fitted effect of over 50% in size
Conditions: RealTime-Glo luminescence; series mostly up to 76.8 µM
Method in brief: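 Cells + NanoLuc/prosubstrate dispensed (600 cells/well) → 5 h at 37 C/5% CO2 → compounds in DMSO transferred → 40 h incubation at 37 C, luminescence read at 0, 8, 16, 24, 32, 40 h.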
Potency means the concentration at half of the fitted maximal effect.

| SMILES | Potency |
| --- | --- |
| Nc1ccc(O)cc1 | inactive |
| CCc1cc(C(C)(C)C)c(O)c(C(C)(C)C)c1 | inactive |
| CCN(CC)C(=S)SSC(=S)N(CC)CC | 436 nM (active) and 398 nM (active) and inactive |
| C/C=C/c1ccc(OCC)c(O)c1 | inactive |
| O=C1OC2(c3ccc(O)cc3Oc3cc(O)ccc32)c2ccccc21 | inactive |
| COc1nc(C)nc(Cl)c1NC1=NCCN1 | inactive |
| O=C(O)c1cn(-c2ccc(F)cc2)c2cc(N3CCNCC3)c(F)cc2c1=O | inactive |
| CC(N)=O | inactive |
| CC1=C(C=O)C(C)(C)CC=C1 | inactive |
| O=C1Nc2ccccc2C1(c1ccc(O)cc1)c1ccc(O)cc1 | inactive |
| COc1ccc(CCN2CCC(Nc3nc4ccccc4n3Cc3ccc(F)cc3)CC2)cc1 | 17.8 µM (active) and 13.4 µM (active) |
| CC(COc1ccccc1)N(CCCl)Cc1ccccc1 (configuration not stated) | inactive |
| Nc1nc2ccccc2[nH]1 | inactive |
| CCN(CC)CCOc1ccc(/C(=C(\Cl)c2ccccc2)c2ccccc2)cc1 | 28.1 µM (active) and 23.9 µM (active) |
| Oc1c(Cl)cc(Cl)cc1Sc1cc(Cl)cc(Cl)c1O | inactive |
| C[N+]1([O-])CCOCC1 | inactive |
| CC(C)(O)CCC(C)(C)O | inactive |
| CC(=O)OCCOCCOCCOC(C)=O | inactive |
| O=C(Cl)c1cccc(C(=O)Cl)c1 | inactive |
| CCCOC(=O)c1cc(O)c(O)c(O)c1 | inactive |
| CCCCCCCCCCCCc1ccccc1O | inactive and 38.9 µM (active) |
| C=C(C)C(=O)O | inactive |
